Assay results taken from PubChem BioAssay AID720565 (National Center for Advancing Translational Sciences (NCATS), 2013).
Several values for one entry are separate records, joined by “and”; a condition that tells them apart may be missing. Equal entries are not always repeated. Inconclusive results are not listed. A number with no mark means an inactive call. Activity calls are given as the source filed them. The call rests on the fitted dose curve; in most records, active means well fitted activation curve with a large enough effect; inconclusive means small, poorly fitted or top-dose-only effect; inactive means no such curve, though single readings can be large or run the other way.

test: qHTS for small molecules that induce genotoxicity in ELG1 expressing cells: Confirmatory Assay for Cherry-picked Compounds; settings: ELG1-luciferase reporter cells, luminescence, 16 h; series mostly up to 46.1 µM; activation: at the top concentration; further: nearly all actives have a fitted effect of over 35% in size; on activation: % of control where 0% means no effect
Procedure, shortened: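 Activation readout: ONE-Glo luciferase signal from ELG1 reporter cells, 2,000 per well, after 16 hr compound incubation at 37 C. Increased ELG1-driven luminescence reflects genetic stress.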
Potency means the concentration at half of the fitted maximal effect.

SMILES	Potency	activation
O=C(N[C@H]1/C=C\[C@@H](O)CCCC1)OCc1ccccc1	9.96 µM (active)	–
COc1cccc(-c2cc(NCc3cccs3)ncn2)c1	3.97 µM (active)	–
O=C1CCCC(=NNC(=O)c2cc3ccccc3cc2O)C1	15.8 µM (active)	–
O=C(OCC(=O)N1CCCCC1)c1cccs1	14.1 µM (active)	–
CCOc1ccc2oc(C(=O)Nc3nccs3)c(C)c2c1	2.23 µM (active)	–
O=c1[nH]c(=O)n([C@@H]2O[C@H](CO)[C@@H](O)[C@H]2O)cc1F	3.97 µM (active)	–
CCOC(=O)N1CCN(C(=O)CSCC(=O)Nc2nc(-c3ccccc3)cs2)CC1	–	-28.1%
COc1cccc(CNC(=O)C2CCCN(c3nn4c(=O)cc(C)nc4s3)C2)c1 (stereo unspecified)	–	-15.2%
O=C1CCc2cc(NS(=O)(=O)c3ccccc3)cc3c2N1CC3	–	25%
COc1cc2cc(C)c(SCC(=O)N3CCOCC3)nc2cc1OC	–	2.87%
O=C(Nc1cc(Cl)ccc1Cl)c1ccc(OC(=O)c2ccco2)cc1	–	-16.4%
Cc1ccc(-c2nnc(SCC(=O)Nc3ccccc3F)o2)cc1	115 nM (active) and 88.9 nM (active)	–
CN(C)c1ccc(C(=O)OCC(=O)c2ccc[nH]2)cc1	14.1 µM (active)	–
CC(=NNC(=O)c1cccs1)c1ccc2c(c1)OCCO2	14.1 µM (active)	–
O=C(CSc1nnc(-c2cccnc2)o1)Nc1ccccn1	9.12 µM (active) and 8.89 µM (active)	–
O=c1c2ccccc2oc2ccc(-c3ccc4cc[nH]c4c3)cc12	1.26 µM (active)	–
CC(=O)c1cc(F)ccc1OCC(=O)Nc1ccc2c(c1)OCO2	6.28 µM (active)	–
CCn1c(=O)n(CC)c2cc(S(=O)(=O)N3CCCCC3)c(C)cc21	–	26.9%
Nc1ccc2cccnc2c1	1.77 µM (active)	–
COc1ccc(-c2cc3cc(F)ccc3cn2)cc1	2.23 µM (active)	–
Cc1cc2ncc(-c3ccccc3)nc2cc1C	1.41 µM (active)	–
